Active and inactive are the calls of the source. The calls were made as follows: active = hit-call score of the fitted dose curve at least 0.9, where 1 is the maximum; inactive = score below 0.9.

Assay [1] is described as follows: ATG_GLI_CIS: Attagene CIS-FACTORIAL HepG2 Assay for human Zinc Finger Protein GLI1 (AID 2282945). The following applies: HepG2, Attagene cis-factorial reporter mRNA, GLI element; actives raise or lower the signal. The essentials:
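HepG2 cells transiently transfected with cis-promoter multiplexed reporter units report endogenous transcription factor activity. After 24 h chemical exposure, reporter mRNA was quantified by RT-PCR, 6-FAM labelling, HpaI digestion and capillary electrophoresis, with bidirectional fitting against DMSO.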

The target of assay [2] is Bile acid receptor (Homo sapiens) (UniProt Q96RI1). As to the kind of experiment: ATG_IR1_CIS: Attagene CIS-FACTORIAL HepG2 Assay for human Nuclear Receptor Subfamily 1 Group H Member 4 (NR1H4), IR1 submotif (AID 2282946). The following applies: IR1 reporter transcription, actives raise or lower the signal. In a few lines: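 Transient MRTU transfection, HepG2; 24 h dosing; RNA → RT-PCR → 6-FAM primer extension → HpaI digest → capillary electrophoresis fluorescence. Gain/loss of signal fitted relative to DMSO.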

Assay [3] can be described thus: ATG_GRE_CIS: Attagene CIS-FACTORIAL HepG2 Assay for human Glucocorticoid Response Elements (GRE) (AID 2282947). The following applies: HepG2 GRE cis-reporter, Attagene multiplex mRNA; actives raise or lower the signal. In a few lines: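 HepG2 cells transiently transfected with multiple cis-promoter reporter units measure endogenous TF activity; 24 h compound exposure. Reporter mRNA quantified by RT-PCR, FAM labelling, HpaI digestion and capillary electrophoresis; bidirectional fit vs DMSO baseline.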

A short description of assay [4]: ATG_ISRE_CIS: Attagene CIS-FACTORIAL HepG2 Assay for human Interferon Regulatory Factor 1 (IRF1) binding to an Interferon-Stimulated Response Element (ISRE) (AID 2282948). Particulars: HepG2 ISRE cis-reporter (Attagene), mRNA transcription readout; actives raise or lower the signal. The essentials:
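Transiently transfected HepG2 cells carrying cis-element reporter units, dosed 24 hours. Reporter mRNA quantified by RT-PCR, fluorescent primer extension, HpaI digestion and capillary electrophoresis. Bidirectional fitting relative to DMSO.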

A short description of assay [5]: ATG_M_06_CIS: Attagene CIS-FACTORIAL HepG2 Assay for M06 Transcription Factor (Internal Marker) (AID 2282950). Particulars: HepG2 Attagene CIS-FACTORIAL M06 internal marker reporter; actives raise or lower the signal. The essentials:
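Fluorescence-labelled RT-PCR products from cis-promoter reporter units, cut with HpaI and resolved by capillary electrophoresis, give the signal. Cells are human HepG2, dosed for 24 h. Serves as background control, fitted relative to DMSO.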

In assay [6] the target is Hypoxia-inducible factor 1-alpha (Homo sapiens) (UniProt Q16665). As to the kind of experiment: ATG_HIF1a_CIS: Attagene CIS-FACTORIAL HepG2 Assay for human Hypoxia Inducible Factor 1 (HIF1A) (AID 2282951). The following applies: HepG2 Attagene cis-factorial HIF1a reporter transcription; actives raise or lower the signal. In a few lines:
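Transient MRTU transfection of human HepG2 liver cells, 24 h compound treatment, then total RNA isolation, oligo(dT) reverse transcription, PCR amplification, fluorescent labelling and capillary electrophoresis of reporter fragments. Gain or loss relative to DMSO.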

Assay [7] has as its target Hepatocyte nuclear factor 6 (Homo sapiens) (UniProt Q9UBC0). As to the kind of experiment: ATG_HNF6_CIS: Attagene CIS-FACTORIAL HepG2 Assay for human Hepatocyte Nuclear Factor 6 (HNF6) (AID 2282952). The following applies: HepG2 Attagene cis-factorial HNF6 reporter transcription; actives raise or lower the signal. In a few lines:
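HepG2 cells transiently transfected with cis-element-driven multiplexed reporter units measuring endogenous transcription factor activity. After 24 h exposure, reporter mRNA quantified by RT-PCR, FAM-labelled fragments and capillary electrophoresis; bidirectional fitting versus DMSO.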

For assay [8], the target named is Heat shock factor protein 1 (Homo sapiens) (UniProt Q00613). As to the kind of experiment: ATG_HSE_CIS: Attagene CIS-FACTORIAL HepG2 Assay for human Heat Shock Transcription Factor 1 (HSE) (AID 2282953). The following applies: HepG2 HSE cis-reporter, Attagene RNA transcription; actives raise or lower the signal. In a few lines: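 After a 24 h incubation with test chemical, transfected HepG2 cells were harvested for RNA; reporter transcripts were measured by RT-PCR and capillary electrophoresis. Values reflect gain or loss of signal relative to DMSO.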

Assay [9] is described as follows: ATG_MRE_CIS: Attagene CIS-FACTORIAL HepG2 Assay for human Metal Responsive Element (MRE) (AID 2282954). Particulars: HepG2 MRE cis-reporter transcription, Attagene multiplex; actives raise or lower the signal. The essentials: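 HepG2 cells transiently transfected with multiple cis-element reporter units measure endogenous MTF1-driven transcription. After 24 h compound exposure, reporter mRNA is quantified by RT-PCR with 6-FAM labelling, HpaI digestion and capillary electrophoresis; bidirectional fits versus DMSO.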

A short description of assay [10]: ATG_PBREM_CIS: Attagene CIS-FACTORIAL HepG2 Assay for human Phenobarbital-responsive Enhancer Module (PBREM) (AID 2282955). The following applies: HepG2 PBREM cis-reporter, Attagene multiplexed transcription; actives raise or lower the signal. In a few lines: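 Endogenous transcription factors in human liver HepG2 cells drive a PBREM cis-element reporter, whose transcript level after 24 h treatment is quantified by RT-PCR with capillary electrophoresis; activity fitted in both directions against DMSO.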

Assay [11] concerns the target Paired box protein Pax-6 (Homo sapiens) (UniProt P26367). As to the kind of experiment: ATG_Pax6_CIS: Attagene CIS-FACTORIAL HepG2 Assay for human Paired Box 6 (PAX6) (AID 2282956). Particulars: HepG2 CIS-FACTORIAL PAX6 reporter transcription, RNA readout; actives raise or lower the signal. The essentials:
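HepG2 cells transiently transfected with cis-promoter-driven multiplexed reporter units sensing endogenous transcription factor activity; 24 h chemical exposure. Reporter mRNA quantified by RT-PCR, 6-FAM labelling, HpaI digestion and capillary electrophoresis; bidirectional fit versus DMSO baseline.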

The nature of assay [12]: ATG_PXRE_CIS: Attagene CIS-FACTORIAL HepG2 Assay for human Pregnane X Receptor Element (PXRE) (AID 2282957). Particulars: HepG2 Attagene CIS-FACTORIAL PXRE reporter, mRNA; actives raise or lower the signal. The essentials: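 HepG2 cells transiently transfected with cis-element-driven multiplexed reporter units; after 24 h chemical exposure, reporter mRNA measured by RT-PCR, 6-FAM labelling, HpaI digestion and capillary electrophoresis. Bidirectional fitting relative to DMSO.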

Assay [13] is described as follows: ATG_PPRE_CIS: Attagene CIS-FACTORIAL HepG2 Assay for human Peroxisome Proliferator-activated Response Element (PPRE) (AID 2282958). Particulars: HepG2 PPRE cis-element reporter, Attagene transcription factor profiling; actives raise or lower the signal. In a few lines: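 HepG2, transient MRTU transfection (cis promoter elements, endogenous TFs). 24 h dosing. RNA → oligo(dT) RT → PCR → 6-FAM primer extension → HpaI digest → CE. Bidirectional fit vs DMSO.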

Assay [14] is described as follows: ATG_RORE_CIS: Attagene CIS-FACTORIAL HepG2 Assay for human RAR-related Orphan Receptor Element (RORE) (AID 2282959). Particulars: HepG2 Attagene cis-factorial RORE reporter, mRNA; actives raise or lower the signal. In a few lines:
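Transient MRTU transfection of human HepG2 liver cells (FuGene 6); 24 h compound exposure; TriZol RNA, oligo(dT) RT, PCR, FAM labeling, HpaI cut, CE fragment analysis. DMSO = negative control/baseline.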

Assay [15] in a line: ATG_Sox_CIS: Attagene CIS-FACTORIAL HepG2 Assay for human SRY-box transcription factor (SOX) (AID 2282960). The following applies: HepG2 Attagene cis-factorial SOX reporter, mRNA; actives raise or lower the signal. In a few lines:
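Endogenous factor activity in human liver HepG2 cells carrying transfected cis-regulated reporter units. RNA taken 24 h post-dose, reverse-transcribed, PCR-amplified and sized by capillary electrophoresis. Gain or loss of signal fitted relative to DMSO.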

In assay [16] the target is Transcription factor Sp1 (Homo sapiens) (UniProt P08047). Put plainly: ATG_Sp1_CIS: Attagene CIS-FACTORIAL HepG2 Assay for human Specificity Protein 1 (Sp1) (AID 2282961). Particulars: HepG2 Sp1 cis-reporter transcription, actives raise or lower the signal. The essentials: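 Transient MRTU-transfected HepG2, 24 h compound exposure. Total RNA → oligo(dT) RT → PCR of reporter → 6-FAM primer extension → HpaI digest → CE. Endpoint fitted both directions vs DMSO.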

Assay [17] in a line: ATG_SREBP_CIS: Attagene CIS-FACTORIAL HepG2 Assay for human Sterol Regulatory Element Binding (SREBP) (AID 2282962). Particulars: HepG2 Attagene cis-factorial SREBP reporter, mRNA; actives raise or lower the signal. The essentials:
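HepG2 cells transiently transfected with multiplexed cis-promoter reporter units sensing endogenous transcription factors; reporter mRNA measured 24 h after dosing by RT-PCR, 6-FAM labeling, HpaI digestion and capillary electrophoresis. Bidirectional fit versus DMSO.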

Assay [18] addresses Signal transducer and activator of transcription 3 (Homo sapiens) (UniProt P40763). Put plainly: ATG_STAT3_CIS: Attagene CIS-FACTORIAL HepG2 Assay for human Signal Transducer and Activator of Transcription 3 (STAT3) (AID 2282963). The following applies: HepG2, Attagene cis-factorial STAT3 reporter transcription; actives raise or lower the signal. In a few lines: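 HepG2 cells transiently transfected with cis-element-driven multiple reporter transcription units; after 24 h chemical exposure, reporter mRNA measured by RT-PCR, 6-FAM primer-extension labelling, HpaI digestion and capillary electrophoresis. Bidirectional fitting versus DMSO baseline.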

A short description of assay [19]: ATG_TA_CIS: Attagene CIS-FACTORIAL HepG2 Assay for human TA Basal Promoter (AID 2282964). Particulars: HepG2 Attagene CIS-factorial TA basal promoter reporter; actives raise or lower the signal. In a few lines: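 Multiplexed mRNA reporter assay, HepG2, 24 h. Reporter cDNA amplified, 6-FAM primer-extended, HpaI-cut, CE-sized; DMSO = negative control and baseline.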

The nature of assay [20]: ATG_M_32_CIS: Attagene CIS-FACTORIAL HepG2 Assay for M32 Transcription Factor (Internal Marker) (AID 2282949).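 Also: background control marker of the multiplexed CIS panel rather than a real target.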 The following applies: HepG2 Attagene cis-factorial M32 reporter, mRNA; actives raise or lower the signal. The essentials:
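Internal background marker read-out: RT-PCR/capillary electrophoresis fluorescence of reporter transcripts from transiently transfected HepG2 cells after 24 h chemical exposure. Activity fitted bidirectionally relative to DMSO negative control.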

Hypoxia-inducible factor 1-alpha (Homo sapiens), sequence (Q16665 whole entry, looked up, the tested form may be a part): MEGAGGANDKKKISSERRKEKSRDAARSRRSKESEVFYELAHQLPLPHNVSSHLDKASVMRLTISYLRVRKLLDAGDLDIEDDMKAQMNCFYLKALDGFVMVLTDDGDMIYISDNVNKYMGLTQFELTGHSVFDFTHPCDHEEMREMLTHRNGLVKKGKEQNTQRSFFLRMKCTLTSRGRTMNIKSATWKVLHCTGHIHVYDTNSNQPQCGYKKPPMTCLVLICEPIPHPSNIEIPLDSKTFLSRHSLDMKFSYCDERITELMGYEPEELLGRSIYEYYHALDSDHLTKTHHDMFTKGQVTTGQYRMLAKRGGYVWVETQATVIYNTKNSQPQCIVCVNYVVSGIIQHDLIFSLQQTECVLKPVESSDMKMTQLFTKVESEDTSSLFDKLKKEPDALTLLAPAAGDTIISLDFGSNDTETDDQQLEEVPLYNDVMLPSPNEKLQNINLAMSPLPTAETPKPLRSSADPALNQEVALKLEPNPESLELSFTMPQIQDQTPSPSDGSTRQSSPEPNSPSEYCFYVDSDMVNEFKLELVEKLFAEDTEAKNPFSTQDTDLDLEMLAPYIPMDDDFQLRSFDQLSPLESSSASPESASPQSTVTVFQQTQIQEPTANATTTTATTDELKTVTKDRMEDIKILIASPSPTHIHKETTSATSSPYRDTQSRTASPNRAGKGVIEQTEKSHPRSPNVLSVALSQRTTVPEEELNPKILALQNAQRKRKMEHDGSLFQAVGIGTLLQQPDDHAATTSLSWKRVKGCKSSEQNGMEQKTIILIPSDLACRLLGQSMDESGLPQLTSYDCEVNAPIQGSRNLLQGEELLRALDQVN
Transcription factor Sp1 (Homo sapiens), sequence (P08047 whole entry, looked up): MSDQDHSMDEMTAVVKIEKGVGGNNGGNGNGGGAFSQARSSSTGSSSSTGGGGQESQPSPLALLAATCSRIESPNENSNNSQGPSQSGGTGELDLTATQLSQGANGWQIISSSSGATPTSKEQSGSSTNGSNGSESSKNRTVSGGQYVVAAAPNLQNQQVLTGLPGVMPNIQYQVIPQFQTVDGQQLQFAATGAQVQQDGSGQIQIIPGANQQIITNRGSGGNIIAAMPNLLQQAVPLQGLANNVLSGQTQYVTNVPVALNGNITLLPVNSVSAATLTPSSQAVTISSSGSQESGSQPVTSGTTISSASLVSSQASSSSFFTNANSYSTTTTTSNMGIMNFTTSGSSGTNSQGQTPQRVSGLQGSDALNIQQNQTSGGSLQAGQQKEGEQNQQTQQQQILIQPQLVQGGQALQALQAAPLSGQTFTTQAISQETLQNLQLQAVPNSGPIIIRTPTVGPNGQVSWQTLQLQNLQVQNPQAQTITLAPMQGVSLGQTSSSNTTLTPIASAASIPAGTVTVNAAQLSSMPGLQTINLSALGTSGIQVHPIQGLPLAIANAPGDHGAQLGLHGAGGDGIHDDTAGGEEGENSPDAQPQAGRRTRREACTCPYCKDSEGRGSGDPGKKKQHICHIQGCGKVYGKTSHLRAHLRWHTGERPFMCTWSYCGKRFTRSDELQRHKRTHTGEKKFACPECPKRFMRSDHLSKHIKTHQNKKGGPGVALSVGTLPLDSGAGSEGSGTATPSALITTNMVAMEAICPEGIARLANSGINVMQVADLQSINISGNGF
Signal transducer and activator of transcription 3 (Homo sapiens), sequence (P40763 whole entry, looked up): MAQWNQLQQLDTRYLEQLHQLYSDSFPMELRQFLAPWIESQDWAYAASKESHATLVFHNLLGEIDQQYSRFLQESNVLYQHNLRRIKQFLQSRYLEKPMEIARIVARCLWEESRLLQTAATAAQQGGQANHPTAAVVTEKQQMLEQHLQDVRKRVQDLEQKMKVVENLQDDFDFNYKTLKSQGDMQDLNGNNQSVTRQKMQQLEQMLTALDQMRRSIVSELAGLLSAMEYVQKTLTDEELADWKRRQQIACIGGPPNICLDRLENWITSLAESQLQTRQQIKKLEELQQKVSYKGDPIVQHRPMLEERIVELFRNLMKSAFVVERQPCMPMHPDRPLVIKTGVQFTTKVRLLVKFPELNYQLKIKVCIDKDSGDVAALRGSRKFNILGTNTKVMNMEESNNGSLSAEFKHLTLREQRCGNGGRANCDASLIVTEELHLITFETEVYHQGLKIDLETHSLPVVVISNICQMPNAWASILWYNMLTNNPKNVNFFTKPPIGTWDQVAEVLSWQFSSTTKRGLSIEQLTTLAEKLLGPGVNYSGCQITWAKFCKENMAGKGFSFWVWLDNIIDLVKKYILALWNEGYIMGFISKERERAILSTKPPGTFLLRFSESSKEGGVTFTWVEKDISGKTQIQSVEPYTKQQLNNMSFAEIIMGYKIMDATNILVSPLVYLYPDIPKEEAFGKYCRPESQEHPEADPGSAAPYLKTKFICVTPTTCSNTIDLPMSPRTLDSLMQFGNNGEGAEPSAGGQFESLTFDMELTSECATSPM
Paired box protein Pax-6 (Homo sapiens), sequence (P26367 whole entry, looked up): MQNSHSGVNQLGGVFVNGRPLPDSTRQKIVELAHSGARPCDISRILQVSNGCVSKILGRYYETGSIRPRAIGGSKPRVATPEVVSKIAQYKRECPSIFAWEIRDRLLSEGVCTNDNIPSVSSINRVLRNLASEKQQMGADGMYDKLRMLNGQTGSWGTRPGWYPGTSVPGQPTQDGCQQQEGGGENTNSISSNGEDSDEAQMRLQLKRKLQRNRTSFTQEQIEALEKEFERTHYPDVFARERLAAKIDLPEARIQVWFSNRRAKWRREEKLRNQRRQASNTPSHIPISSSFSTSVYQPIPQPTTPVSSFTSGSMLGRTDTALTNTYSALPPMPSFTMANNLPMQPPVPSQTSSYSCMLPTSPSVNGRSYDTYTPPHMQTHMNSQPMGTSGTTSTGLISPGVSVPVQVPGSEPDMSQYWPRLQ
Hepatocyte nuclear factor 6 (Homo sapiens), sequence (Q9UBC0 whole entry, looked up, the tested form may be a part): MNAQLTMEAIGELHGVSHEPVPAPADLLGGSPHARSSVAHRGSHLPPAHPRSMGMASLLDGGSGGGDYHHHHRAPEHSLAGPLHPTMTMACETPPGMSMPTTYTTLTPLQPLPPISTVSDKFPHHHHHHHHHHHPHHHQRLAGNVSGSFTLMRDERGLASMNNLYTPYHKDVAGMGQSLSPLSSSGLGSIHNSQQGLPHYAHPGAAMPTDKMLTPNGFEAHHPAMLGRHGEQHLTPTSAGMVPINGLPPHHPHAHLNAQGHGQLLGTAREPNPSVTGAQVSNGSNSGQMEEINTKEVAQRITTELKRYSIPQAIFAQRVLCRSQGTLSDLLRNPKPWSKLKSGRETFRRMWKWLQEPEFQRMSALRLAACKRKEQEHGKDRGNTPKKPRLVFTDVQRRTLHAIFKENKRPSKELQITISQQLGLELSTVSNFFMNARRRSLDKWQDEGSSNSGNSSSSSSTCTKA
Heat shock factor protein 1 (Homo sapiens), sequence (Q00613 whole entry, looked up): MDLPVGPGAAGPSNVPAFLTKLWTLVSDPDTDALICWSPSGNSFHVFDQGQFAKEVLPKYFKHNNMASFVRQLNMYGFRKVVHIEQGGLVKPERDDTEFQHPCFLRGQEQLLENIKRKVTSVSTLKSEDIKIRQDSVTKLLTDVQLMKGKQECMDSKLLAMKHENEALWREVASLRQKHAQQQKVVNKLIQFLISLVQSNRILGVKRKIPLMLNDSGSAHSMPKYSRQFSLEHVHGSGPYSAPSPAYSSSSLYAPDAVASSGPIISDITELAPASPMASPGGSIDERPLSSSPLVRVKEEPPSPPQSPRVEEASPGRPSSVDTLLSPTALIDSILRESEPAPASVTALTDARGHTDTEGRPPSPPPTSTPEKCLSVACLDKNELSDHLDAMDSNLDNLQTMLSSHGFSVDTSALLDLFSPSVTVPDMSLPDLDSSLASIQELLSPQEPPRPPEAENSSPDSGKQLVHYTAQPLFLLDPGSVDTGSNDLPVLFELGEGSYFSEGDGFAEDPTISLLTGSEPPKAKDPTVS
Bile acid receptor (Homo sapiens), sequence (Q96RI1 whole entry, looked up): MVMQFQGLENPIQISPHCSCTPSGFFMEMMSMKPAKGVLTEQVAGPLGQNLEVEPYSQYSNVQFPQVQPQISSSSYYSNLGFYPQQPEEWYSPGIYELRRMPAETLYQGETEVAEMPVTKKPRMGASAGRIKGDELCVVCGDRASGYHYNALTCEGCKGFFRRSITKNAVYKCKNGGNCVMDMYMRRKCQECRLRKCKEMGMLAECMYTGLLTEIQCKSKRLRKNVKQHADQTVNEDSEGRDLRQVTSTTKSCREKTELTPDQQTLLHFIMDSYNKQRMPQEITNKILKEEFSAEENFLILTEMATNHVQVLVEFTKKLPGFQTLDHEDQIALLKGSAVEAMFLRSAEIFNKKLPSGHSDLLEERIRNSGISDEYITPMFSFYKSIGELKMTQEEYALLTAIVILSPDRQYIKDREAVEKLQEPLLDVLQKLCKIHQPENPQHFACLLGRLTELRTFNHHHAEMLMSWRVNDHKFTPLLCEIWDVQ

As to `CCC(C)C(=O)OCCc1ccccc1` (stereo not drawn), the molecule was called inactive in assay [1], in assay [2], in [3], in assay [4], in assay [5] and in assay [6]. Also, the outcome in [7], in [8], in [9], in assay [10], in [11] and in assay [12] was inactive. The molecule was called inactive in assay [13], in [14], in assay [15], in [16], in assay [17] and in assay [18]. Moreover, in [19], the molecule was called inactive.
With `Cc1ccc([N+](=O)[O-])cc1N`, the molecule was classed as inactive in assay [1], in assay [2], in [4], in assay [20], in [5] and in assay [6]. For the same molecule, the outcome in [7], in [8], in [9], in [10], in [11] and in assay [14] was inactive. For the same molecule, the molecule was classed as inactive in assay [16], in assay [17] and in assay [18]. The AC50 in assay [12] is 45.4 µM (active).
For `CC1=CP(=O)(c2ccccc2)CC1` (stereo not drawn), the result in assay [1], in assay [2], in assay [3], in assay [4], in assay [5] and in assay [7] was inactive. Also, the molecule was classed as inactive in assay [9], in [11], in [14], in [15], in [16] and in assay [17]. Further, the call in [18] and in assay [19] was inactive. In addition, the AC50 in [12] was 27.6 µM (active).
With `C=CC(=O)OCCCCCCOC(=O)C=C`, the call in assay [1], in assay [3], in assay [5], in assay [6], in [7] and in [10] was inactive. For the same molecule, the outcome in assay [12], in [13], in assay [16], in [18] and in assay [19] was inactive. The AC50 in [2] is 42.5 µM (active); in assay [4] it was 75.3 µM (active); in assay [8], 180 µM (active); in [9], 52.4 µM (active); in assay [11], 75.7 µM (active).
In the case of `CCc1cccc(CC)c1`, the molecule was called inactive in assay [1], in assay [2], in assay [3], in assay [4], in assay [20] and in [6]. Besides, the molecule was called inactive in assay [7], in [8], in assay [9], in assay [11], in assay [12] and in assay [13]. Moreover, the call in assay [15], in assay [16], in assay [17], in assay [18] and in assay [19] was inactive.

Values taken from PubChem BioAssay (EPA / NIEHS).
